How the values were obtained:
[1] = biological target: Sphingosine kinase 1 (Homo sapiens) (UniProt Q9NYA1); conditions: at 1 µM;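 further: mean SPHK1 inhibition value reported from the GSK PKIS kinase panel screen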
[2] = biological target: T1, Sphingosine kinase 2 (Homo sapiens) (UniProt Q9NRA0); conditions: at 0.1 µM
T1 sequence (whole entry): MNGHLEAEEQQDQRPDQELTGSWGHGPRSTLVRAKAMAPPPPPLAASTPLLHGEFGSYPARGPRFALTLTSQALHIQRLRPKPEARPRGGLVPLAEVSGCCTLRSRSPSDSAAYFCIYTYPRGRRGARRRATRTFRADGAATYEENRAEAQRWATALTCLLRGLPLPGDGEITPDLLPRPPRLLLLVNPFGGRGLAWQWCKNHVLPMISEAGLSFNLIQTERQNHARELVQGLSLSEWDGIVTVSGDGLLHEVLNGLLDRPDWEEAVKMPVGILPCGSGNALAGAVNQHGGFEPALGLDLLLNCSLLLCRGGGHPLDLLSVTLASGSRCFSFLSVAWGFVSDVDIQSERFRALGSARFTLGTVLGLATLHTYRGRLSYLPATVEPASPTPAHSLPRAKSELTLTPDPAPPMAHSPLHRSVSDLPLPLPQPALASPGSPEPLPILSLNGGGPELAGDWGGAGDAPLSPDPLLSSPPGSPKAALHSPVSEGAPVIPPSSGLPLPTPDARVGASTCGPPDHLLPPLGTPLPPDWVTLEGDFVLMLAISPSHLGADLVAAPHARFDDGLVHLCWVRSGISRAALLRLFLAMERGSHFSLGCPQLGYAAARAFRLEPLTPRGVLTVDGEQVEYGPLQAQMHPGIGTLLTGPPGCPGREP

[3] = biological target: T1, Sphingosine kinase 2 (Homo sapiens); conditions: at 1 µM
[4] = biological target: Casein kinase II subunit alpha (Homo sapiens) (UniProt P68400); conditions: at 0.1 µM
[5] = biological target: Casein kinase II subunit alpha (Homo sapiens) (UniProt P68400); conditions: at 1 µM
[6] = biological target: T2, Inhibitor of nuclear factor kappa-B kinase subunit alpha (Homo sapiens) (UniProt O15111); conditions: at 0.1 µM
T2 sequence (whole entry): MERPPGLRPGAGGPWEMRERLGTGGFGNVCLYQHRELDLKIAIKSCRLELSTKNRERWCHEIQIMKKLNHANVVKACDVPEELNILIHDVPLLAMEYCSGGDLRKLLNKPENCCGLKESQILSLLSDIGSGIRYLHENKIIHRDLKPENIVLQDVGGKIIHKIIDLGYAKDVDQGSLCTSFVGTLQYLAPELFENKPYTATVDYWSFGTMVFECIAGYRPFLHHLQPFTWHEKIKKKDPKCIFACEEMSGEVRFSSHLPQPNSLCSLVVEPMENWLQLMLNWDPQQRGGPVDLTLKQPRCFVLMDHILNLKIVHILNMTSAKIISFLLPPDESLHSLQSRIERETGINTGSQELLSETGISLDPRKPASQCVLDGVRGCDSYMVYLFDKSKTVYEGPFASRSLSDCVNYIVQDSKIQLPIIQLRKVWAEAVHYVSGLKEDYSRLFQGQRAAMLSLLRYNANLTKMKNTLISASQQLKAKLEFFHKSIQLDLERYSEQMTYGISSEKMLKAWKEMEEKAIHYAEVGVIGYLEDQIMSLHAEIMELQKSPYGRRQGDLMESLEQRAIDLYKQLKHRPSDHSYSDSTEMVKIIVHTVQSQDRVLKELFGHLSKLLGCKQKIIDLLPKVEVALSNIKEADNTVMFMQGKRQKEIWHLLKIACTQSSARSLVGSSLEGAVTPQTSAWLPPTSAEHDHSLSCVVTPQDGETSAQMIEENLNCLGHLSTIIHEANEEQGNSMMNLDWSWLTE

[7] = biological target: T2, Inhibitor of nuclear factor kappa-B kinase subunit alpha (Homo sapiens); conditions: at 1 µM
[8] = biological target: T3, Inhibitor of nuclear factor kappa-B kinase subunit beta (Homo sapiens) (UniProt O14920); conditions: at 0.1 µM
T3 sequence (whole entry): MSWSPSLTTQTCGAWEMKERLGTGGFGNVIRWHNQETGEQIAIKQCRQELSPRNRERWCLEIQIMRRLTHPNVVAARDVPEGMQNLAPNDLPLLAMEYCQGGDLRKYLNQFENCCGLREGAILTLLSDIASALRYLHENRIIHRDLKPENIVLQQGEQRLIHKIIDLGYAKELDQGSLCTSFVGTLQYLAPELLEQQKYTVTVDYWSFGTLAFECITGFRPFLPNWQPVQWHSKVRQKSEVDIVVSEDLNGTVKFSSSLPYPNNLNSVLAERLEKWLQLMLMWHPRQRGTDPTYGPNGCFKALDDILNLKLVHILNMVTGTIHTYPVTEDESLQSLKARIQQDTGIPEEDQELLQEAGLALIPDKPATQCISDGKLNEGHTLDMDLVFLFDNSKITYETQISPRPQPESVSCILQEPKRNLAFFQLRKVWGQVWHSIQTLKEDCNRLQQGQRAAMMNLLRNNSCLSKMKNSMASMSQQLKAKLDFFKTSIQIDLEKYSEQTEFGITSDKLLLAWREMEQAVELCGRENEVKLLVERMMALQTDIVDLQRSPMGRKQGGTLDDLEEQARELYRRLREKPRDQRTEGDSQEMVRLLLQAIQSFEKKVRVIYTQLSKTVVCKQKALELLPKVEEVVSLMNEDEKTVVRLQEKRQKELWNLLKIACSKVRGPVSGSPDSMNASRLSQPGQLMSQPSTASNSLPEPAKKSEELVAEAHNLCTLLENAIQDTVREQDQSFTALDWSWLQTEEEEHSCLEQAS

[9] = biological target: T3, Inhibitor of nuclear factor kappa-B kinase subunit beta (Homo sapiens); conditions: at 1 µM
[10] = biological target: T4, Inhibitor of nuclear factor kappa-B kinase subunit epsilon (Homo sapiens) (UniProt Q14164); conditions: at 0.1 µM
T4 sequence (whole entry): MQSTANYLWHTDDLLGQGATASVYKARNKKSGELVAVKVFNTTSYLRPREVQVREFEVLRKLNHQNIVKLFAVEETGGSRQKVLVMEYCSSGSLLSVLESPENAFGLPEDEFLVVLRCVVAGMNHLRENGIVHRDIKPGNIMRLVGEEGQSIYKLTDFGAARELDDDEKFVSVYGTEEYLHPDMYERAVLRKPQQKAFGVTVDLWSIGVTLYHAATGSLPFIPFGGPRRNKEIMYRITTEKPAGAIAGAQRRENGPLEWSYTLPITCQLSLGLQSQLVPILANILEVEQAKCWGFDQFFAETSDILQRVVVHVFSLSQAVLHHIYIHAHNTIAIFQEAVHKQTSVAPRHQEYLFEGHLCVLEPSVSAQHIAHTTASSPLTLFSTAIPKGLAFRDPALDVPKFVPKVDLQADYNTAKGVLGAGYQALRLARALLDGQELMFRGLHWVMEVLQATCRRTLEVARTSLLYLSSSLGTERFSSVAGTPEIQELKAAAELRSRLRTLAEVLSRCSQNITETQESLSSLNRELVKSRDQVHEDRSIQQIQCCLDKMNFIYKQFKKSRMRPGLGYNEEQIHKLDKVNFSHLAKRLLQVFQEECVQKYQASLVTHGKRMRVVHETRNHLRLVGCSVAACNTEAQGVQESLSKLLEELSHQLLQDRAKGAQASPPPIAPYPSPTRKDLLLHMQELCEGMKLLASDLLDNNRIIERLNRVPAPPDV

[11] = biological target: T4, Inhibitor of nuclear factor kappa-B kinase subunit epsilon (Homo sapiens); conditions: at 1 µM
[12] = biological target: T5, Serine/threonine-protein kinase Nek1 (Homo sapiens) (UniProt Q96PY6); conditions: at 0.1 µM
T5 sequence (whole entry): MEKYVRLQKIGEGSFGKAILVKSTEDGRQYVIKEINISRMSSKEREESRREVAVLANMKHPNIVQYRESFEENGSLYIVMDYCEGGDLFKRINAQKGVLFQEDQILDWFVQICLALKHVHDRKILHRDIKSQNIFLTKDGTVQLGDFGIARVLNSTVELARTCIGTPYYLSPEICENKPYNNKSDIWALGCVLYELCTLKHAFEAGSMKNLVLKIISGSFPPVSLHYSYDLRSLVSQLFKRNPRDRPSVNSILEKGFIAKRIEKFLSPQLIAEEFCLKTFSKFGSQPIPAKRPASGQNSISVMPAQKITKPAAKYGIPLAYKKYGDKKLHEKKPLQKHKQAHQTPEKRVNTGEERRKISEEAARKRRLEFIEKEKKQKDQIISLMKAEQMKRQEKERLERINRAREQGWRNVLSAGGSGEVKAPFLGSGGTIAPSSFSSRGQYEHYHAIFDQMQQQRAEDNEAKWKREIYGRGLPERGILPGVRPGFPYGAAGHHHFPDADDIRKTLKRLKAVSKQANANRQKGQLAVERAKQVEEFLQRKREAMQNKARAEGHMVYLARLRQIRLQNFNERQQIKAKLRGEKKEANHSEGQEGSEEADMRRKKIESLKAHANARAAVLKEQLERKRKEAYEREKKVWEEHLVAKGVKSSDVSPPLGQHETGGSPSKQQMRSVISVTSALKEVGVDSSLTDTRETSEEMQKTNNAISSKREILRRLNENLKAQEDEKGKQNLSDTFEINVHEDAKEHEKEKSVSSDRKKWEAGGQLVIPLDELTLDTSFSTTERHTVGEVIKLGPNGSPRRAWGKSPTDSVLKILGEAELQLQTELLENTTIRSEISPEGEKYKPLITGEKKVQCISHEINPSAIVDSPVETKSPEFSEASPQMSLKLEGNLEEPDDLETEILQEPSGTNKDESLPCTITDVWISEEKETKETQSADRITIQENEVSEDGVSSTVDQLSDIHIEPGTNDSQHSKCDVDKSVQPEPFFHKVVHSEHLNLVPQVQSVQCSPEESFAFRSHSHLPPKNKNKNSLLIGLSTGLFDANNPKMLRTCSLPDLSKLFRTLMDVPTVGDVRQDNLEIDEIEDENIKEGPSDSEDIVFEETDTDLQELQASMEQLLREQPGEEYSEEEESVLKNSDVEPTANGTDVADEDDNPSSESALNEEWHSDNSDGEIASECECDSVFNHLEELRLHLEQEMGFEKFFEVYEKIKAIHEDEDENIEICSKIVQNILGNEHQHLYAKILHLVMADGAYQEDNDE

[13] = biological target: T5, Serine/threonine-protein kinase Nek1 (Homo sapiens); conditions: at 1 µM
[14] = biological target: T6, Serine/threonine-protein kinase Nek2 (Homo sapiens) (UniProt P51955); conditions: at 0.1 µM
T6 sequence (whole entry): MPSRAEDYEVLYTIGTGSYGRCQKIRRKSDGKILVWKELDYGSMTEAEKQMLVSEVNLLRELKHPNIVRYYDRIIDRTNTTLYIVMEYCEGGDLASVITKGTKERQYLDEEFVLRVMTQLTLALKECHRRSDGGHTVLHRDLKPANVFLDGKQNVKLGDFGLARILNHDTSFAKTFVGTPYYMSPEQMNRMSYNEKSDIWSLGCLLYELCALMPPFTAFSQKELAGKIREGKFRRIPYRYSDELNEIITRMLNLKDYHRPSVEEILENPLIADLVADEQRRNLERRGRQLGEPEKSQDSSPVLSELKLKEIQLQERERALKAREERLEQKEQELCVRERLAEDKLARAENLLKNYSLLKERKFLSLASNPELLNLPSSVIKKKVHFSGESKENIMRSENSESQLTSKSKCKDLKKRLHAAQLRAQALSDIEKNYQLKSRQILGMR

[15] = biological target: T6, Serine/threonine-protein kinase Nek2 (Homo sapiens); conditions: at 1 µM
[16] = biological target: Serine/threonine-protein kinase Nek6 (Homo sapiens) (UniProt Q9HC98); conditions: at 0.1 µM
[17] = biological target: Serine/threonine-protein kinase Nek6 (Homo sapiens) (UniProt Q9HC98); conditions: at 1 µM
[18] = biological target: Serine/threonine-protein kinase Nek7 (Homo sapiens) (UniProt Q8TDX7); conditions: at 0.1 µM
[19] = biological target: Serine/threonine-protein kinase Nek7 (Homo sapiens) (UniProt Q8TDX7); conditions: at 1 µM
[20] = biological target: T7, Serine/threonine-protein kinase Nek9 (Homo sapiens) (UniProt Q8TD19); conditions: at 0.1 µM;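 further: reported value is the mean percent inhibition of NEK9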
T7 sequence (whole entry): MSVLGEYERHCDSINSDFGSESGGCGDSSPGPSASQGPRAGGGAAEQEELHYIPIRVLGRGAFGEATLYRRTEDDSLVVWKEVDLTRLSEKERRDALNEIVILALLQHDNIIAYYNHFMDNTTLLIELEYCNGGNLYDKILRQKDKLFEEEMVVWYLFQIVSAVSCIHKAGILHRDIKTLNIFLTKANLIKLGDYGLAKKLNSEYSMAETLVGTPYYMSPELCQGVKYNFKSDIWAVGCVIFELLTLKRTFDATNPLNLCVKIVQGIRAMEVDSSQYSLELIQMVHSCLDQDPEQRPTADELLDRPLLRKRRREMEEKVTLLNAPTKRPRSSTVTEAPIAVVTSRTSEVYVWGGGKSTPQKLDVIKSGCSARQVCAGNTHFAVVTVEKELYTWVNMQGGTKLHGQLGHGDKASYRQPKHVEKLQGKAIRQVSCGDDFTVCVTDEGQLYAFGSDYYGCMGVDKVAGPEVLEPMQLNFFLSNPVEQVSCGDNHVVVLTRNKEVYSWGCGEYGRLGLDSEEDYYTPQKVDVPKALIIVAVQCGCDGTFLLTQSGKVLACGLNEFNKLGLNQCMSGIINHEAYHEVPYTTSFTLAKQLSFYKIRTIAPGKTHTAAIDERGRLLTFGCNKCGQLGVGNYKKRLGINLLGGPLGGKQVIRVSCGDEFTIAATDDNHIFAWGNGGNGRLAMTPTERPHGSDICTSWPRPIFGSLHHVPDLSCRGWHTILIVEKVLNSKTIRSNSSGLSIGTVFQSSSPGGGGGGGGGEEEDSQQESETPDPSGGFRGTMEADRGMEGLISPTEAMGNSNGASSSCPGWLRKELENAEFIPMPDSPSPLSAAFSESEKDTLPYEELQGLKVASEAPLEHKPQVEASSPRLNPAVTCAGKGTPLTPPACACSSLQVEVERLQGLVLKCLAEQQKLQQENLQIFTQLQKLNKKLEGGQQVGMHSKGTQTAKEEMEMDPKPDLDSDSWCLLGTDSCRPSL

Sequence of Casein kinase II subunit alpha (Homo sapiens) (P68400 whole entry, looked up): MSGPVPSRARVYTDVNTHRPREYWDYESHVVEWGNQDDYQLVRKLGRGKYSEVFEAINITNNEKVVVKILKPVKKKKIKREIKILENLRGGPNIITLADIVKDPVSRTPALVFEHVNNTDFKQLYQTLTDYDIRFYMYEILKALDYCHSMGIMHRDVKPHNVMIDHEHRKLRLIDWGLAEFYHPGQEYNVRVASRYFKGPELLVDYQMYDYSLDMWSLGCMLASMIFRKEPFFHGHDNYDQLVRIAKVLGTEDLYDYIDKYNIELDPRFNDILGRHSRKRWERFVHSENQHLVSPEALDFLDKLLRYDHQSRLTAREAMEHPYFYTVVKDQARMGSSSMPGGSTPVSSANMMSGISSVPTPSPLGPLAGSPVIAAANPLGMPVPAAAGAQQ
Sequence of Serine/threonine-protein kinase Nek7 (Homo sapiens) (Q8TDX7 whole entry, looked up): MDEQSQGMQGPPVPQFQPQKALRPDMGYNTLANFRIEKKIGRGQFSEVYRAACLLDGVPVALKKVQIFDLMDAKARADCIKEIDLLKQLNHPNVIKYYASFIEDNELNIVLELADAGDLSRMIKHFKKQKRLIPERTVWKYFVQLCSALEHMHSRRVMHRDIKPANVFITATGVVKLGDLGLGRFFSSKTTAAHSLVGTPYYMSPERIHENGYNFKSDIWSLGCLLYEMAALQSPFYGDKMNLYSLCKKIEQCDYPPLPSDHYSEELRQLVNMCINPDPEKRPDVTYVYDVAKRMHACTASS
Sequence of Serine/threonine-protein kinase Nek6 (Homo sapiens) (Q9HC98 whole entry): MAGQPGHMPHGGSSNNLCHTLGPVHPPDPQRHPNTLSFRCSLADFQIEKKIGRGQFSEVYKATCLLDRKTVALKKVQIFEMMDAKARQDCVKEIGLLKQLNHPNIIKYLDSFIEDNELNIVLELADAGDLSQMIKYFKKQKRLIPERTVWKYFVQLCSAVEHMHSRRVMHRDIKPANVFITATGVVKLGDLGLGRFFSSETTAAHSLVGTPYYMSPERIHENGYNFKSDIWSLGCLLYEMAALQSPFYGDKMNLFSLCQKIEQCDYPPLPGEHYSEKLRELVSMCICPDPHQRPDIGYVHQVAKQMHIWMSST
Sequence of Sphingosine kinase 1 (Homo sapiens) (Q9NYA1 whole entry): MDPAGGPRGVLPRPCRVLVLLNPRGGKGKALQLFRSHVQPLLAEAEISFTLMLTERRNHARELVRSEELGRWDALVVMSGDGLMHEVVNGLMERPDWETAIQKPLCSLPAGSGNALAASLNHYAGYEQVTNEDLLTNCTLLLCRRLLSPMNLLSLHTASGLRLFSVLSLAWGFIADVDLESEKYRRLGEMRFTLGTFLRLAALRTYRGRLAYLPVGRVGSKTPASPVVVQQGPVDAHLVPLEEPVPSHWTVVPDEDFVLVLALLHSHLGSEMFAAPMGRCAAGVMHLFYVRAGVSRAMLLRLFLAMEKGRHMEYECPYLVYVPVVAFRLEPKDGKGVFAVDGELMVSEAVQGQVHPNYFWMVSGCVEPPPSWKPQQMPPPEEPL

SMILES: NS(=O)(=O)c1ccc(N/N=C2\C(=O)Nc3ccc(C(=O)NCCc4c[nH]cn4)cc32)cc1
- inhibition [1]: -1.01%
- inhibition [2]: 1.57%
- inhibition [3]: 0.18%
- inhibition [4]: 6.03%
- inhibition [5]: 18.6%
- inhibition [6]: 10.2%
- inhibition [7]: 13%
- inhibition [8]: 4.11%
- inhibition [9]: 3.92%
- inhibition [10]: 7.82%
- inhibition [11]: 19%
- inhibition [12]: 2.19%
- inhibition [13]: -1.06%
- inhibition [14]: 5.57%
- inhibition [15]: 5.42%
- inhibition [16]: 3.45%
- inhibition [17]: 1.65%
- inhibition [18]: 4.83%
- inhibition [19]: 7.05%
- inhibition [20]: 10.2%
